# Screening data deposited in PubChem BioAssay by The Scripps Research Institute Molecular Screening Center.
# GPR151 ag – human GPR151 activation; 650,000 tested, 1% active; PathHunter beta-arrestin GPR151 cells, luminescence; activation, % at 11.2 µM; Q8TDV0; in the data active = activation above about 4.9%;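 also: 0% = median of compound wells and 100% = cells with positive control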
# TEAD-YAP block – TEAD-YAP interaction inhibition; 640,000 tested, 1.4% active; HEK-TIYL cells, TEAD-Gal4/YAP UAS-luciferase luminescence; inhibition, % at 9.12 µM; AID 1259422; in the data active = inhibition above about 32%;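 also: 0% = median of test compound wells and 100% = reference inhibitor wells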
# FBW7 act – human FBW7 E3 ligase activation, primary screen; AlphaScreen FBW7–phospho-cyclin E peptide binding, activator screen; normalized activity (activation), % at 26.1 µM; 650,000 tested, 0.13% active; AID 1259310; in the data active = normalized activity above about 1.9%;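 also: purified mutant Fbw7 with reduced substrate affinity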
# MITF inh – blocks human microphthalmia-associated transcription factor. 650,000 tested, 0.91% active. AlphaScreen MITF homodimerization, bead proximity signal. AID 1259374. inhibition, % at 2.6 µM; in the data active = inhibition above about 50%;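 also: 0% = vehicle wells with protein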
# Target sequence (O75030 whole entry, looked up): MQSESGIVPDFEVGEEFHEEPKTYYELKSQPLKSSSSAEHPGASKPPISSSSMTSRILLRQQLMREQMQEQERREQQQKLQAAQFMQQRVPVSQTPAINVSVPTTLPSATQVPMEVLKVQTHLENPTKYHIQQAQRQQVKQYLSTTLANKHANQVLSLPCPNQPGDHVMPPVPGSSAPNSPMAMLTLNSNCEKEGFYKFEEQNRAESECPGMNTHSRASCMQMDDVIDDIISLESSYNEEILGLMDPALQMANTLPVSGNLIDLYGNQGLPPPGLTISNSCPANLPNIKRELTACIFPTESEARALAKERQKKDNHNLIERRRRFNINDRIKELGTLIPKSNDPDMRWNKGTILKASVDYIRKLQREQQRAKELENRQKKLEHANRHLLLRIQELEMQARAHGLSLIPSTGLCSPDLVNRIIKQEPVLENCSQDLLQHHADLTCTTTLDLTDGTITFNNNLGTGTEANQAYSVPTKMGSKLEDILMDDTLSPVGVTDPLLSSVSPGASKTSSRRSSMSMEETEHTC
# Active calls of the source: *. An excerpt weighted towards active compounds, which were near 3.5% of everything screened.
SMILES,GPR151 ag,TEAD-YAP block,FBW7 act,MITF inh
CCCCNC(=O)c1ccc(NS(C)(=O)=O)cc1,0.7,-0.1,0.0,-8.4
Cc1ccc(SCCNC(=O)c2ccco2)cc1,-2.2,-4.1,0.0,3.5
CNC(=O)CN(c1cccc(Cl)c1)S(=O)(=O)c1ccc(OC)cc1,1.3,45.1*,0.1,-6.0
CC(=O)Nc1ccc(Nc2nc(Nc3ccc(-n4ccnc4)cc3)nc3c2ncn3-c2ccccc2)cc1,1.8,52.0*,-0.2,9.8
COC(=O)c1c(NC(=O)c2ccco2)sc(C(=O)Nc2ccc(C)cc2)c1C,-0.4,34.0*,0.0,-3.9
O=C(c1ccc(CS(=O)c2ccccc2)o1)N1CCN(c2ccccc2)CC1 (configuration not stated),0.7,42.0*,0.1,10.0
COc1cccc(/C=N\Nc2nnc3c(n2)[nH]c2c(C)cccc23)c1,-1.1,1.8,0.2,9.2
CCN1C2OC(C3OC4C(O3)N(CC)S(=O)(=O)N4CC)OC2N(CC)S1(=O)=O (configuration not stated),1.6,-1.3,0.2,0.1
COc1cc(Nc2nc(-c3ccccc3)nc3nc[nH]c23)cc(OC)c1OC,-0.5,59.5*,0.0,5.0
O=C(N/N=C/c1ccco1)c1ccc(CN2c3cccc4cccc(c34)S2(=O)=O)cc1,-0.5,1.9,0.8,3.5
CN(C)c1ccc(-c2cc(C#N)on2)cc1,1.2,0.0,0.1,0.1
COc1cc([N+](=O)[O-])cc2cc(C(=O)Nc3ccc(Br)cc3)c(=O)oc12,1.0,-18.0,0.0,-7.6
CC(C)C(=O)/C(=C/c1ccc(Cl)cc1Cl)n1cncn1,1.3,73.1*,0.0,7.9
Cc1ccn2c(CN(C)CC3COCCO3)c(C(=O)N3CCCCCC3)nc2c1 (configuration not stated),-0.1,5.0,0.2,-3.2
COC(=O)c1nn(-c2ccc(C)c(C)c2)cc1O,-5.9,53.9*,-0.1,-0.7
CC(C)c1nnc(NC(=O)C(C)N2C(=O)c3ccccc3C2=O)s1 (configuration not stated),-1.0,-2.1,-0.3,-4.4
COc1cc(OC)c(C2C(C(=O)OCC(C)C)=C(C)NC3=C2C(=O)CC(C)(C)C3)cc1OC (configuration not stated),1.0,-6.8,0.0,-1.4
O=C(Nc1cc(C(F)(F)F)cc(C(F)(F)F)c1)c1ccc([N+](=O)[O-])o1,-0.1,59.1*,-0.1,-7.0
CCOC(=O)c1[nH]c(C)c(CNc2cc(OC)ccc2OC)c1C,-0.1,49.6*,0.0,11.7
CC(=O)Nc1ccc(NC(=O)c2ccc(F)cc2)nc1,-0.1,-25.6,0.1,5.5
Cc1cc2c(c(=O)n1CC1CCCO1)C(c1ccc(F)cc1)C(C#N)=C(N)O2 (configuration not stated),-0.6,4.4,0.0,10.9
CCc1ccc(-c2cc(C(=O)N3CCN(c4ncccn4)CC3)c3ccccc3n2)s1,1.4,33.1*,0.0,-13.6
CCCCOc1ccc(-c2cnc(S(C)(=O)=O)nc2)cc1,2.3,46.1*,0.0,-0.2
Cc1cc(C(=O)Nc2cc(S(=O)(=O)N3CCCCC3)ccc2C)c2ccccc2n1,1.9,-3.4,0.1,-3.1
CC(=O)c1ccc(C(C)(C)C)cc1NC(=O)c1ccc(Cl)cc1,-0.1,3.2,0.1,4.4
SMILES,GPR151 ag,TEAD-YAP block,FBW7 act,MITF inh
Cc1cccc(OCc2nc3ccc(-c4ccnc(N)n4)cc3[nH]2)c1,0.3,56.9*,0.2,6.5
C=CCn1c(=O)c2c(nc3n(-c4ccccc4C)c(C)cn23)n(C)c1=O,-0.1,6.0,2.1*,23.2
COc1cc(CNC(=O)c2ccc3ccccc3n2)cc(OC)c1OC,-0.1,44.7*,-0.1,-0.1
COc1ccc(OC)c(CCNC(=O)c2cc3c(C)nc4ccccc4c3o2)c1,1.8,45.8*,-0.1,-0.8
COc1ccc(-c2cc(C(=O)N3CCN(c4ccccc4OC)CC3)c3ccccc3n2)cc1,0.5,41.5*,-0.1,-12.2
O=C(CSc1nnc2ccc(-c3cccnc3)nn12)N1CCCc2ccccc21,-0.9,0.1,1.9*,7.8
CCN(CC)c1cc(-c2ccc(F)cc2)nc(-c2ccccn2)n1,1.4,52.9*,-0.1,58.3*
N#C/C(=C\c1ccc(OCC(=O)NCC2CCCO2)cc1)C(=O)NCc1ccccc1 (configuration not stated),0.8,6.6,-0.2,-21.6
CCN(CC)C1=CC(=[N+]2CCCC2)CC(C)(C)C1,1.3,60.1*,0.1,9.6
COc1ccc(NC(=O)c2cc(-c3ccncc3)nc3ccccc23)cc1,0.3,40.5*,-0.3,-2.5
Cc1cccc(-c2noc(CCC(=O)N(C)C)n2)c1,-4.2,-41.9,-0.1,-6.9
